Laboratory results as given in PMC7862700, “An all-to-all approach to the identification of sequence-specific readers for epigenetic DNA modifications on cytosine”.

How the values were obtained:
Test in all cases: DAPPL (digital affinity profiling via proximity ligation, sequencing); 10 mM Tris-HCl pH 7.5, 50 mM NaCl, 1 mM DTT, 4% glycerol, room temperature, 30 min; GST-TFs on glutathione beads, 16-mer random dsDNA library, 0.1% formaldehyde crosslink after washing; high values mean tight binding
FLI1 = molecular target: T1, FLI1 (Homo sapiens, UniProt Q01543 1-452); details: protein: recombinant; tags: N-terminal GST; dsDNA, one strand shown
T1 sequence: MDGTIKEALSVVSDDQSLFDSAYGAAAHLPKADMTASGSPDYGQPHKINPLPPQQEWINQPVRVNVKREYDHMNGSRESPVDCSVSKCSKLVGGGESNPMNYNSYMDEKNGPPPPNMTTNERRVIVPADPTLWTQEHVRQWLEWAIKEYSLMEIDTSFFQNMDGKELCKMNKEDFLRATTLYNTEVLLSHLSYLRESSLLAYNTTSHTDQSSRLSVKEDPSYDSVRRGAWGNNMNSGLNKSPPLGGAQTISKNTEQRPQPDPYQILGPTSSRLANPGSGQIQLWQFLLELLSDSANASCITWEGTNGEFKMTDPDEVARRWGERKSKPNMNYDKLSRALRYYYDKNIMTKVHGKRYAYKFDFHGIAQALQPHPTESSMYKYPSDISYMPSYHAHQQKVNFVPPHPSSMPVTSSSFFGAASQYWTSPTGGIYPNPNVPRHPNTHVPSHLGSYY
How it was run: (§1)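 Pools of DNA-barcoded human transcription factors, expressed in yeast as GST fusions on glutathione beads and combined with a tag-only sample, were incubated with 200 nmole of a 16-mer random double-stranded DNA library. Incubation took 30 min at room temperature in Tris/NaCl/DTT/glycerol buffer and was followed by washing, 0.1% formaldehyde crosslinking, proximity ligation (BsaI/T4 ligase, 1 h, 37 °C), PCR amplification and sequencing on an Illumina NextSeq500. Binding signal is the ratio of a hexamer's read frequency for a factor to its frequency for the tag-only sample.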

ELK1 = molecular target: T2, ELK1 (Homo sapiens, UniProt P19419 1-428); details: protein: recombinant; tags: N-terminal GST; dsDNA, one strand shown
T2 sequence: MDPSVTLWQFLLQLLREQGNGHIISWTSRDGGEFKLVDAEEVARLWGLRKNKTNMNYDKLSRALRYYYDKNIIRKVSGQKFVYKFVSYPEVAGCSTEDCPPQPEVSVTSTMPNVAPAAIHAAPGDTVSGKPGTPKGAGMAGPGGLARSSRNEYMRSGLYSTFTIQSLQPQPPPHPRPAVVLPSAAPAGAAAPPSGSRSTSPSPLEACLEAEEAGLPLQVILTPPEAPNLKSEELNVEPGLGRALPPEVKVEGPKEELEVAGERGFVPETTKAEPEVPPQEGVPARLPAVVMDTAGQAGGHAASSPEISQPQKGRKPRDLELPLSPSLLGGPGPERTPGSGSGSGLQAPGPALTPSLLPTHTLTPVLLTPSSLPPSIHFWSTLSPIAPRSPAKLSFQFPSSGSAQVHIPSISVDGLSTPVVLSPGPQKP
How it was run: as §1

GABPA = molecular target: T3, GABPA (Homo sapiens, UniProt Q06546 1-454); details: protein: recombinant; tags: N-terminal GST; dsDNA, one strand shown
T3 sequence: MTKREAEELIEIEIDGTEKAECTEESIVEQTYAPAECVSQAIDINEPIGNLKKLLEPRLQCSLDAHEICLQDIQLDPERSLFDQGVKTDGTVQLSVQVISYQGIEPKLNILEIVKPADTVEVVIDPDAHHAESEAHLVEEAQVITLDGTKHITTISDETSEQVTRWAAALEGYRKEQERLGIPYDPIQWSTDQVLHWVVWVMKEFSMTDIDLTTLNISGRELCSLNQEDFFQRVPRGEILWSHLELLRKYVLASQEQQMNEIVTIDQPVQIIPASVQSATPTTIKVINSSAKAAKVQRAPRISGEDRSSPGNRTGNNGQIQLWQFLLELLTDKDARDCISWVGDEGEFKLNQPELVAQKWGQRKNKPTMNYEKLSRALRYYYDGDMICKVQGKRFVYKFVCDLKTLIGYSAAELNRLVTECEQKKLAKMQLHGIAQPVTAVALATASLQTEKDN
How it was run: as §1

ERG = molecular target: T4, ERG (Homo sapiens, UniProt P11308 1-479); details: protein: recombinant; tags: N-terminal GST; dsDNA, one strand shown
T4 sequence: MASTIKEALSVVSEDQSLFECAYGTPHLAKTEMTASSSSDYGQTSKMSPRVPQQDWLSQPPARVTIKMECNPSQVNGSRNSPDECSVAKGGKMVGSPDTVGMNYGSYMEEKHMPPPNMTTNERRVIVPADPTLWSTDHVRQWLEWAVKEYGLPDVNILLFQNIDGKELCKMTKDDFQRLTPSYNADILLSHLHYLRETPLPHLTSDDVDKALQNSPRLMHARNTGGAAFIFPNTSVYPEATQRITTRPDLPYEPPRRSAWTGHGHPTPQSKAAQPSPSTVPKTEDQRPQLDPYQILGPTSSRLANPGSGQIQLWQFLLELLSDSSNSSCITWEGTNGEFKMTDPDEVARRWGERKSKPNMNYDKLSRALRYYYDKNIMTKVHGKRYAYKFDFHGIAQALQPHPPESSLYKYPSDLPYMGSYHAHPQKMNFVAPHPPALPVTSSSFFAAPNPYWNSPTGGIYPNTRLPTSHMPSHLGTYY
How it was run: as §1

ELF1 = ELF1 (Homo sapiens, UniProt P32519 1-619); details: protein: recombinant; tags: N-terminal GST; dsDNA, one strand shown
How it was run: as §1

EHF = molecular target: T5, EHF (Homo sapiens, UniProt Q9NZC4 1-300); details: protein: recombinant; tags: N-terminal GST; dsDNA, one strand shown
T5 sequence: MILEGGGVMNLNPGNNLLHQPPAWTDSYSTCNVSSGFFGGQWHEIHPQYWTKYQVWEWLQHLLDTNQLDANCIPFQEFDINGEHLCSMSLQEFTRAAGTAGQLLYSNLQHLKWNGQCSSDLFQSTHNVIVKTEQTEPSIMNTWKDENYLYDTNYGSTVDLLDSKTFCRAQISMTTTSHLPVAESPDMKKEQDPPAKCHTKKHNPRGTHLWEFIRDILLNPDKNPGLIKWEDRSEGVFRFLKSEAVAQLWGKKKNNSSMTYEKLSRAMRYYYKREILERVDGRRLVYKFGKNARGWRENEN
How it was run: as §1

SPI1 = SPI1 (Homo sapiens, UniProt P17947 1-270); details: protein: recombinant; tags: N-terminal GST; dsDNA, one strand shown
How it was run: as §1

SPIB = SPIB (Homo sapiens, UniProt Q01892 1-262); details: protein: recombinant; tags: N-terminal GST; dsDNA, one strand shown
How it was run: as §1

ELK3 = molecular target: T6, ELK3 (Homo sapiens, UniProt P41970 1-407); details: protein: recombinant; tags: N-terminal GST; dsDNA, one strand shown
T6 sequence: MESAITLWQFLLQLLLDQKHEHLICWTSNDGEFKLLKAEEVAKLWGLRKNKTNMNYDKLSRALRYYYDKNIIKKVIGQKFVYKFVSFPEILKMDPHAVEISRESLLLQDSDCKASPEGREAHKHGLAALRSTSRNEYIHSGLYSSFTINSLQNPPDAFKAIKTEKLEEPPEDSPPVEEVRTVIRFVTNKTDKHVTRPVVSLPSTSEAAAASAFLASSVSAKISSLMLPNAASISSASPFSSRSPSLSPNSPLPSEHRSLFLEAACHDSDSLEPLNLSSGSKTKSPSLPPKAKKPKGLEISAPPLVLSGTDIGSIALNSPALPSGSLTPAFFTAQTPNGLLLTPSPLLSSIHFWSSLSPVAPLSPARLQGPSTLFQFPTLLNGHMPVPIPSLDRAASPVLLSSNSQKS
How it was run: as §1

FEV = molecular target: T7, FEV (Homo sapiens, UniProt Q99581 1-238); details: protein: recombinant; tags: N-terminal GST; dsDNA, one strand shown
T7 sequence: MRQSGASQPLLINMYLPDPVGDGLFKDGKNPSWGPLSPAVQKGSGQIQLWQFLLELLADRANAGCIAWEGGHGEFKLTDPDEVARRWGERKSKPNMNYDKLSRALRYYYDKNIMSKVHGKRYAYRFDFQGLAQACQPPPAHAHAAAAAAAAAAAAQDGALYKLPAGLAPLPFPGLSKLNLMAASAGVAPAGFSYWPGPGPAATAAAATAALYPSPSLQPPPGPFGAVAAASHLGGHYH
How it was run: as §1

ETV5 = ETV5 (Homo sapiens, UniProt P41161 1-510); details: protein: recombinant; tags: N-terminal GST; dsDNA, one strand shown
How it was run: as §1

HSF1 = HSF1 (Homo sapiens, UniProt Q00613 1-529); details: protein: recombinant; tags: N-terminal GST; chain copies: 3; dsDNA, one strand shown
How it was run: as §1

SPIC = molecular target: T8, SPIC (Homo sapiens, UniProt Q8N5J4 1-248); details: protein: recombinant; tags: N-terminal GST; dsDNA, one strand shown
T8 sequence: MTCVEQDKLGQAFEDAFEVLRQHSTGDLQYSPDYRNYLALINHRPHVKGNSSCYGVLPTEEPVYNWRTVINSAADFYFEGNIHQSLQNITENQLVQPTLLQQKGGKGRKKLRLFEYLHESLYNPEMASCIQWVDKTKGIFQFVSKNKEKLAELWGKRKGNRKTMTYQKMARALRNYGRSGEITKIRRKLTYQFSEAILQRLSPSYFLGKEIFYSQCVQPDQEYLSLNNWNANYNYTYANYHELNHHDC
How it was run: as §1

ELF4 = ELF4 (Homo sapiens, UniProt Q99607 1-663); details: protein: recombinant; tags: N-terminal GST; dsDNA, one strand shown
How it was run: as §1

ELK4 = molecular target: T9, ELK4 (Homo sapiens, UniProt P28324-2 1-405); details: protein: recombinant; tags: N-terminal GST; dsDNA, one strand shown
T9 sequence: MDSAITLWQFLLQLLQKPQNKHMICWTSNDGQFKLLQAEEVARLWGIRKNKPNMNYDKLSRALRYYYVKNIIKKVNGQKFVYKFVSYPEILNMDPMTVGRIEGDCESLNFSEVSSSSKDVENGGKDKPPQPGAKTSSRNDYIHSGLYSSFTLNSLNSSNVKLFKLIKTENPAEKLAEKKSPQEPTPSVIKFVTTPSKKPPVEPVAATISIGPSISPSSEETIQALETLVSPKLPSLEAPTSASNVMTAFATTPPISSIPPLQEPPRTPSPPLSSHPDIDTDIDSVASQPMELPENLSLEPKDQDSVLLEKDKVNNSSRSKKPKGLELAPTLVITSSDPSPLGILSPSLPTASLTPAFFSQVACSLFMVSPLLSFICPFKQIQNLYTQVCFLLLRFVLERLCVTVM
How it was run: as §1

ETV2 = molecular target: T10, ETV2 (Homo sapiens, UniProt O00321 1-342); details: protein: recombinant; tags: N-terminal GST; dsDNA, one strand shown
T10 sequence: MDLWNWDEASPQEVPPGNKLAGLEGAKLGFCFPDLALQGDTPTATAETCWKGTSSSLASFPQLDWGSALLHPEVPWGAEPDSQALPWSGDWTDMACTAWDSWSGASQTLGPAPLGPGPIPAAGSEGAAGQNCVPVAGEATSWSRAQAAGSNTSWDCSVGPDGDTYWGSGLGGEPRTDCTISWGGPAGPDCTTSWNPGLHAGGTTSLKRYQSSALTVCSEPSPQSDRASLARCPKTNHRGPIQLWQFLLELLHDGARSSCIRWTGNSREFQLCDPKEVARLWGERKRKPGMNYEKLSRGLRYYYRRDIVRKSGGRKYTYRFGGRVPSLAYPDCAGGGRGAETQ
How it was run: as §1

ELF3 = molecular target: T11, ELF3 (Homo sapiens, UniProt P78545 1-371); details: protein: recombinant; tags: N-terminal GST; dsDNA, one strand shown
T11 sequence: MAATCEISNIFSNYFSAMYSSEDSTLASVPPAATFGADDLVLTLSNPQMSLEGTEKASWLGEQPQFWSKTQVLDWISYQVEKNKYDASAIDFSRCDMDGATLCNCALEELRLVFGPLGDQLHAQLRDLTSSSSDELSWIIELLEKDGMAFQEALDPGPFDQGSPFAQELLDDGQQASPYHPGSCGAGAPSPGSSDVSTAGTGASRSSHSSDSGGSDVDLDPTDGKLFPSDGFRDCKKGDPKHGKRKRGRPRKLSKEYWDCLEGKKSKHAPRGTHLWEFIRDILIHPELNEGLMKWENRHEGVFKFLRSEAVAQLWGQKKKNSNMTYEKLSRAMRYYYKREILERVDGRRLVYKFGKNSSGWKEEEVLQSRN
How it was run: as §1

CRX = CRX (Homo sapiens, UniProt O43186 1-299); details: protein: recombinant; tags: N-terminal GST; dsDNA, one strand shown
How it was run: as §1

ETV1 = ETV1 (Homo sapiens, UniProt P50549 1-477); details: protein: recombinant; tags: N-terminal GST; dsDNA, one strand shown
How it was run: as §1

Sequence of SPIB (Q01892 whole entry): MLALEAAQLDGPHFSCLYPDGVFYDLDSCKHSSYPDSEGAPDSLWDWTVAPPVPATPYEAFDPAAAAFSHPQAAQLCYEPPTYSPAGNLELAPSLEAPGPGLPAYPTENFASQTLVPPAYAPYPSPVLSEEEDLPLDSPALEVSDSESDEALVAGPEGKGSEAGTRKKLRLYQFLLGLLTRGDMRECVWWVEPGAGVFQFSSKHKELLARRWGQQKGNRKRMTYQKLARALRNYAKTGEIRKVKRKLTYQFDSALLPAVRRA
Sequence of ELF4 (Q99607 whole entry): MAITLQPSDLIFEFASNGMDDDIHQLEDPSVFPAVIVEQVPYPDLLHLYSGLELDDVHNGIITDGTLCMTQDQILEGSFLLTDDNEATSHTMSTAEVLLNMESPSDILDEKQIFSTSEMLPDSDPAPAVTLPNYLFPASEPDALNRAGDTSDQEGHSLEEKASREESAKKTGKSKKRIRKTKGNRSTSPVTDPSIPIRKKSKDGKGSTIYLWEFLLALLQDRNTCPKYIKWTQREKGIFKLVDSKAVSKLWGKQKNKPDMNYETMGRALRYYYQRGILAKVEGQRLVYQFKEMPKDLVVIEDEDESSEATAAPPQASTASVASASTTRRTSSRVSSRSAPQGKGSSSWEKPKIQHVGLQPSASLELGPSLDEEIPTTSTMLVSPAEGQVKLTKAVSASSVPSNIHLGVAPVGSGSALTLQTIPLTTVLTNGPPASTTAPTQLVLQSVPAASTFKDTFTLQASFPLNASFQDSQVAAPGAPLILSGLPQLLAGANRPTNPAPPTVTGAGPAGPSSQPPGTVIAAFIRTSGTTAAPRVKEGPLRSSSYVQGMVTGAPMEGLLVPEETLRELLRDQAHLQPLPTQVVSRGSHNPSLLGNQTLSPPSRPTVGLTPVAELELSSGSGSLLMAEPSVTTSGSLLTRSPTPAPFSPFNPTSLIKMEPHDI
Sequence of HSF1 (Q00613 whole entry): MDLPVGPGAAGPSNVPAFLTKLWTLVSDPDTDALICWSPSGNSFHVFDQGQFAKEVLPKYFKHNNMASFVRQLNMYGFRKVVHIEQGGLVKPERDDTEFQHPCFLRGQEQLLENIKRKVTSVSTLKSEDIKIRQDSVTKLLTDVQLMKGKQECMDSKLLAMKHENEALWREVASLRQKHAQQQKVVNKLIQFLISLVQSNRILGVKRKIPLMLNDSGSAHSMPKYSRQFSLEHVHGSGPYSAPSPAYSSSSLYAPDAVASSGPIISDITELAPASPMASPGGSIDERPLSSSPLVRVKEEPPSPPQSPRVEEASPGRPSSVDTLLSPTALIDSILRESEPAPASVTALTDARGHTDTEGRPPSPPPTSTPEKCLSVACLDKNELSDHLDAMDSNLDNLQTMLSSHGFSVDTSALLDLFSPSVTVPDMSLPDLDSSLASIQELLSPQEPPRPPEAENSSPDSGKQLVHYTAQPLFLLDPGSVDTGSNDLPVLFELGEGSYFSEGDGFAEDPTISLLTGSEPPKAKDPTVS
Sequence of CRX (O43186 whole entry): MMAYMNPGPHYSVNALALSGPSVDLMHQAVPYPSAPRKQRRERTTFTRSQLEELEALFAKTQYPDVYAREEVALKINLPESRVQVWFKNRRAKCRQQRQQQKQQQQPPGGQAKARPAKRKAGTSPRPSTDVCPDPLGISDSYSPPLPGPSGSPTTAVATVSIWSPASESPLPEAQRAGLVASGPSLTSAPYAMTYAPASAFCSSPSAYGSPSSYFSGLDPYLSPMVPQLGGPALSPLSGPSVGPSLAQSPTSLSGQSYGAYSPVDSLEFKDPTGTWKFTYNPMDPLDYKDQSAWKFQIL
Sequence of ETV5 (P41161 whole entry): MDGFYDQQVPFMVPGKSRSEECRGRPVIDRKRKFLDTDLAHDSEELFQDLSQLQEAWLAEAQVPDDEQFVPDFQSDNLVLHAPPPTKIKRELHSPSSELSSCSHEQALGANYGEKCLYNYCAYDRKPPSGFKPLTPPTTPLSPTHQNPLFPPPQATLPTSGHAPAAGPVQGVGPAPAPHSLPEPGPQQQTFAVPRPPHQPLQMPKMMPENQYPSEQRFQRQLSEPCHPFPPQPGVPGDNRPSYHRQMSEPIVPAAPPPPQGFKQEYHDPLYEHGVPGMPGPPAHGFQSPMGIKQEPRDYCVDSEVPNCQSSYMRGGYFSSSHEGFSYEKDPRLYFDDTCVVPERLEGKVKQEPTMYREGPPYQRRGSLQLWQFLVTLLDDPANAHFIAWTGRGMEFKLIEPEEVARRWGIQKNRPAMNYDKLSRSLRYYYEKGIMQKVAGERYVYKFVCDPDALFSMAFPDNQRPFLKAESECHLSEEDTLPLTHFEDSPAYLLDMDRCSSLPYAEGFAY
Sequence of ETV1 (P50549 whole entry): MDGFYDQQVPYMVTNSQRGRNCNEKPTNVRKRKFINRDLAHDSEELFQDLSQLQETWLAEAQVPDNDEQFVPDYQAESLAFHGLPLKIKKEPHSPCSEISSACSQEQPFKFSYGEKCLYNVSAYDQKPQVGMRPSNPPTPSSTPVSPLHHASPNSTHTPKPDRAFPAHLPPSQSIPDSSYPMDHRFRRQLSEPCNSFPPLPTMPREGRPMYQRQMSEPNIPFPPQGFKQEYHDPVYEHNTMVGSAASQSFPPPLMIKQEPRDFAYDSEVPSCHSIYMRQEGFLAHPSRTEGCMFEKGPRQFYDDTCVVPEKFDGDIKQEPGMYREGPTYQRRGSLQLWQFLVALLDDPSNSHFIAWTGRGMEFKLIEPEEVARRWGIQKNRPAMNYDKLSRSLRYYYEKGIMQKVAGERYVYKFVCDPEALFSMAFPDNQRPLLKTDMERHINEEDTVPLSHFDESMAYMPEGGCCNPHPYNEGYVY
Sequence of ELF1 (P32519 whole entry): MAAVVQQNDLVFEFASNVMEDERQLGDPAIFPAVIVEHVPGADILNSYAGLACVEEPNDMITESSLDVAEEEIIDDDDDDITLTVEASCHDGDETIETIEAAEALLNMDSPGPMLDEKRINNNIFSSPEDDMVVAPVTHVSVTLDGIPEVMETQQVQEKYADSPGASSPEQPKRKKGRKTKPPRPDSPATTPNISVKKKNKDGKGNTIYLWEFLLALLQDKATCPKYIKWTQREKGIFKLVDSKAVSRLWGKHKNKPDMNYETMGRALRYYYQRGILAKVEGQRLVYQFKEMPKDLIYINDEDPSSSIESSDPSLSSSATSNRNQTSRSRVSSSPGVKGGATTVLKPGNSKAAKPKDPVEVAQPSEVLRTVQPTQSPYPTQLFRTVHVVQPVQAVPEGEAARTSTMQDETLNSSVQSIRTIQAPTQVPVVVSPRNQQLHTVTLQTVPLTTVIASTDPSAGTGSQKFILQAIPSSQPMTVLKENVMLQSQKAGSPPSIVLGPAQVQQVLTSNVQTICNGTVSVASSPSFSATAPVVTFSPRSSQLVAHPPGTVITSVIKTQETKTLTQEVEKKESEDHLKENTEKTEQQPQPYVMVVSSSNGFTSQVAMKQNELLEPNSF

## AATAAG
FLI1
  binding signal: 1.22 fold enrichment (6-mer frequency, TF over GST control)
ELK1
  binding signal: 1.21 fold enrichment (6-mer frequency, TF over GST control)
GABPA
  binding signal: 1.31 fold enrichment (6-mer frequency, TF over GST control)
ERG
  binding signal: 1.37 fold enrichment (6-mer frequency, TF over GST control)
ELF1
  binding signal: 1.24 fold enrichment (6-mer frequency, TF over GST control)
EHF
  binding signal: 1.22 fold enrichment (6-mer frequency, TF over GST control)
SPI1
  binding signal: 1.27 fold enrichment (6-mer frequency, TF over GST control)
SPIB
  binding signal: 1.3 fold enrichment (6-mer frequency, TF over GST control)
ELK3
  binding signal: 1.23 fold enrichment (6-mer frequency, TF over GST control)
FEV
  binding signal: 1.26 fold enrichment (6-mer frequency, TF over GST control)
ETV5
  binding signal: 1.25 fold enrichment (6-mer frequency, TF over GST control)
HSF1
  binding signal: 1.52 fold enrichment (6-mer frequency, TF over GST control)
SPIC
  binding signal: 1.3 fold enrichment (6-mer frequency, TF over GST control)
ELF4
  binding signal: 1.26 fold enrichment (6-mer frequency, TF over GST control)
ELK4
  binding signal: 1.2 fold enrichment (6-mer frequency, TF over GST control)
ETV2
  binding signal: 1.19 fold enrichment (6-mer frequency, TF over GST control)
ELF3
  binding signal: 1.29 fold enrichment (6-mer frequency, TF over GST control)
CRX
  binding signal: 1.98 fold enrichment (6-mer frequency, TF over GST control)
ETV1
  binding signal: 1.26 fold enrichment (6-mer frequency, TF over GST control)
